Data published in PubChem BioAssay (Tox21).
Results filed as inconclusive are left out. Entries that show only a call come without a potency. Values without a mark were called inactive. Active and inactive are the calls of the source. The call rests on the fitted dose curve; in most records, active means well fitted cell-killing curve with a large enough effect in the repeat runs; inconclusive means weak or mixed curves, or effect the other way; inactive means flat fitted curve, though single readings scatter.

Columns and labels:
[1] = cAMP Responsive Elements (CRE) small molecule antagonists, cell-based qHTS assay: qHTS cell viability counter screen (AID 2060913); further: nearly all actives have a fitted effect of over 40% in size
Procedure, shortened: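 HEK293T CRE-bla, 2,000 cells/well, 18 h preincubation; cpd in DMSO + NKH477 0.25 uM final, 3 h 37 C/5% CO2; LiveBLAzer 2 h RT, then CellTiter-Glo 30 min RT, luminescence.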

[2] = cAMP Responsive Elements (CRE) small molecule agonists, cell-based qHTS assay: qHTS cell viability counter screen (AID 2060914);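 further: viability read after 3 h of compound exposure; nearly all actives have a fitted effect of over 50% in size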
Procedure, shortened: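 Cytotoxicity counter screen multiplexed with the CRE-bla reporter assay in HEK 293T cells: 3 h compound exposure at 37 °C, followed by CellTiter-Glo luminescence measured in the same wells.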

In the case of `N[C@H]1C(O)O[C@H](CO)[C@H](O)[C@@H]1O` (stereo not given in full), the Potency [1] is reported as “inactive” and the Potency [2] is reported as “inactive”.

With `CC(CCc1ccc2c(c1)OCO2)NN` (stereo not given) the Potency [1] was “inactive” and the Potency [2] was “inactive”.

In the case of `CCO[C@@H]1O[C@H](C(COCc2ccccc2)OCc2ccccc2)[C@H](OCc2ccccc2)[C@H]1O` (stereo not given in full), the Potency [1] is reported as “inactive” and the Potency [2] is reported as “inactive”.

In the case of `C=CC(=O)OCCCCCCCCCC`, the Potency [1] is reported as “inactive” and the Potency [2] is reported as “inactive”.

With `COC(=O)CCCC(=O)O` the Potency [1] was “inactive” and the Potency [2] was “inactive”.

For `COC(=O)NCCC[Si](OC)(OC)OC`, the Potency [1] was “inactive” and the Potency [2] was “inactive”.

For `CCCCCCCC/C=C\CCCCCCCCN`, the Potency [1] was “inactive” and the Potency [2] was “inactive”.

In the case of `COc1ccc(O)cc1`, the Potency [1] is reported as “inactive” and the Potency [2] is reported as “inactive”.

With `Cc1c(C(=O)NN2CCCCC2)nn(-c2ccc(Cl)cc2Cl)c1-c1ccc(Cl)cc1` the Potency [1] was “inactive” and the Potency [2] was “inactive”.

With `COc1ccc(C)cc1N` the Potency [1] was “inactive” and the Potency [2] was “inactive”.

For `CCCCCC/C(C=O)=C\c1ccccc1`, the Potency [1] was “inactive” and the Potency [2] was “inactive”.

In the case of `CC(C)Cc1nccs1`, the Potency [1] is reported as “inactive” and the Potency [2] is reported as “inactive”.

For `CNc1ccccc1`, the Potency [1] was “inactive” and the Potency [2] was “inactive”.

In the case of `CCOC(=O)c1ccc(O)cc1`, the Potency [1] is reported as “inactive” and the Potency [2] is reported as “inactive”.

With `C=CC(C)(CCC=C(C)C)OC=O` (stereo not given) the Potency [1] was “inactive” and the Potency [2] was “inactive”.

With `CCCCN(CCCC)CCCOC(=O)c1ccc(N)cc1` the Potency [1] was “inactive” and the Potency [2] was “inactive”.

With `COc1cc(C(=O)OCCCN2CCCN(CCCOC(=O)c3cc(OC)c(OC)c(OC)c3)CC2)cc(OC)c1OC` the Potency [1] was “inactive” and the Potency [2] was “inactive”.

In the case of `CC(=O)N[C@H]1[C@H]([C@H](O)[C@H](O)CO)OC(C(=O)O)=C[C@@H]1N=C(N)N`, the Potency [1] is reported as “inactive” and the Potency [2] is reported as “inactive”.

With `CCOC(=O)c1ccccc1C(=C1C=C(Br)C(=O)C(Br)=C1)c1cc(Br)c(O)c(Br)c1` the Potency [1] was “inactive” and the Potency [2] was “inactive”.

In the case of `CC(Cc1ccc(O)c(O)c1)C(C)Cc1ccc(O)c(O)c1` (stereo not given), the Potency [1] is reported as “inactive” and the Potency [2] is reported as “inactive”.

For `C=CC(=C)CCCC(C)(C)OC(C)=O`, the Potency [1] was “inactive” and the Potency [2] was “inactive”.

For `CC(C)OP(=O)(CP(=O)(OC(C)C)OC(C)C)OC(C)C`, the Potency [1] was “inactive” and the Potency [2] was “inactive”.

For `CCOC(=O)N1CCC(Nc2ccc(Cl)cc2N)CC1`, the Potency [1] was “inactive” and the Potency [2] was “inactive”.

In the case of `CCCCCC[C@@H](O)C/C=C\CCCCCCCC(=O)OC`, the Potency [1] is reported as “inactive” and the Potency [2] is reported as “inactive”.

In the case of `Cc1cccnc1`, the Potency [1] is reported as “inactive” and the Potency [2] is reported as “inactive”.

In the case of `O=[N+]([O-])c1cc(C(F)(F)F)ccc1Cl`, the Potency [1] is reported as “inactive” and the Potency [2] is reported as “inactive”.

In the case of `Nc1ccc(NCCO)c([N+](=O)[O-])c1`, the Potency [1] is reported as “inactive” and the Potency [2] is reported as “inactive”.

In the case of `C=CCc1cc(S(=O)(=O)c2ccc(O)c(CC=C)c2)ccc1O`, the Potency [1] is reported as “inactive” and the Potency [2] is reported as “inactive”.

In the case of `C=CC(=O)OCC(Br)CBr` (stereo not given), the Potency [1] is reported as “inactive” and the Potency [2] is reported as “inactive”.

In the case of `O=C(O)CCC(=O)Nc1ccc(S(=O)(=O)Nc2nccs2)cc1`, the Potency [1] is reported as “inactive” and the Potency [2] is reported as “inactive”.

With `CSc1ccc(C(=O)c2[nH]c(=O)[nH]c2C)cc1` the Potency [1] was “inactive” and the Potency [2] was “inactive”.

With `CC1=CC(=O)CC(C)(C)C1` the Potency [1] was “inactive” and the Potency [2] was “inactive”.

For `Nc1cccc(O)c1`, the Potency [1] was “inactive” and the Potency [2] was “inactive”.

In the case of `CCc1cc(C2=C(C(=O)O)N(c3ccccc3C(F)(F)F)S(=O)(=O)c3ccccc32)cc2c1OCO2`, the Potency [1] is reported as “inactive” and the Potency [2] is reported as “inactive”.

With `Cc1ccc(C(C)(C)O)cc1` the Potency [1] was “inactive” and the Potency [2] was “inactive”.

For `CCN(C)C(=O)Oc1cccc([C@H](C)N(C)C)c1`, the Potency [1] was “inactive” and the Potency [2] was “inactive”.

With `Cc1cc(O)c2c(O)c3c(O)cccc3cc2c1` the Potency [1] was “inactive” and the Potency [2] was “inactive”.

In the case of `NC1(c2ccc(-c3nc4ccn5c(=O)[nH]nc5c4cc3-c3ccccc3)cc2)CCC1`, the Potency [1] is reported as “inactive” and the Potency [2] is reported as “inactive”.

With `CC(C)(O)CCCC1=CCC(C=O)CC1` (stereo not given) the Potency [1] was “inactive” and the Potency [2] was “inactive”.

For `COc1cccc2c1C(=O)c1c(O)c3c(c(O)c1C2=O)C[C@@](O)(C(=O)CO)C[C@@H]3O[C@H]1C[C@H](N)[C@H](O)[C@H](C)O1`, the Potency [1] was “inactive” and the Potency [2] was “inactive”.

For `C[n+]1c2cc(N)ccc2cc2ccc(N)cc21` (tested in a mixture with another compound), the Potency [1] was “inactive” and the Potency [2] was “inactive”.

In the case of `CCCCOC(=O)CCCCC(=O)OCCCC`, the Potency [1] is reported as “inactive” and the Potency [2] is reported as “inactive”.

With `Nc1ncnc2c1ncn2[C@@H]1O[C@H](CO)[C@@H](O)[C@H]1O` the Potency [1] was “inactive” and the Potency [2] was “inactive”.

For `CC(C(=O)O)c1ccc(-c2ccccc2)c(F)c1` (stereo not given), the Potency [1] was “inactive” and the Potency [2] was “inactive”.

In the case of `COC(=O)Nc1ccc(Cl)c(Cl)c1`, the Potency [1] is reported as “inactive” and the Potency [2] is reported as “inactive”.

With `Cc1ccc(-c2cc(C(F)(F)F)nn2-c2ccc(S(N)(=O)=O)cc2)cc1` the Potency [1] was “inactive” and the Potency [2] was “inactive”.

With `CCc1c(C)[nH]c2c1C(=O)C(CN1CCOCC1)CC2` (stereo not given) the Potency [1] was “inactive” and the Potency [2] was “inactive”.

With `COc1cc(-c2ccc(=O)[nH]n2)ccc1OC(F)F` the Potency [1] was “inactive” and the Potency [2] was “inactive”.

With `CC(C)(C)C(=O)c1ccccc1` the Potency [1] was “inactive” and the Potency [2] was “inactive”.

In the case of `OCC(CO)n1cnc(-c2ccc(F)cc2)c1-c1ccnc(Oc2ccccc2)n1`, the Potency [1] is reported as “inactive” and the Potency [2] is reported as “inactive”.

In the case of `O=C(OCc1ccccc1)c1ccc(O)cc1`, the Potency [1] is reported as “inactive” and the Potency [2] is reported as “inactive”.

For `O=c1[nH]c(=O)c2cn[nH]c2[nH]1`, the Potency [1] was “inactive” and the Potency [2] was “inactive”.

For `CCC1CO1` (stereo not given), the Potency [1] was “inactive” and the Potency [2] was “inactive”.

With `NS(=O)(=O)c1cc(C(=O)O)c(NCc2ccco2)cc1Cl` the Potency [1] was “inactive” and the Potency [2] was “inactive”.

In the case of `COC(=O)N[C@H](C(=O)N[C@@H](Cc1ccccc1)[C@@H](O)CN(Cc1ccc(-c2ccccn2)cc1)NC(=O)[C@@H](NC(=O)OC)C(C)(C)C)C(C)(C)C`, the Potency [1] is reported as “inactive” and the Potency [2] is reported as “inactive”.
